# PubChem BioAssay (NCI)
# Compounds without any hit were thinned out: in the full panel of roughly 79,000, 15% have a hit. Unmarked numbers belong to inactive results. Activity calls are given as the source filed them. Rule as the data show it: active = growth inhibition above about 70%; inactive = the rest.
# Tests used:
# [1] = NCI Yeast Anticancer Drug Screen. Data for the rad50 strain (AID 155);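 also: 0% = growth of vehicle-only cultures of the same strain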; conditions: S. cerevisiae rad50 strain growth inhibition; at 50.0 µM; stronger effect = higher value
# In short: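 Compounds were tested on a yeast strain with an engineered DNA damage repair alteration; the reported value is growth inhibition normalised to vehicle treatment.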
# [2] = NCI Yeast Anticancer Drug Screen. Data for the mec2-1 strain (AID 157); conditions: S. cerevisiae mec2-1 strain, at 50.0 µM, stronger effect = higher value
# In short: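 Using mec2-1 yeast: add compound, measure growth, express inhibition versus vehicle-treated cultures.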
# [3] = NCI Yeast Anticancer Drug Screen. Data for the sgs1 mgt1 strain (AID 161);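 also: 0% = growth of cultures given vehicle only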; conditions: S. cerevisiae sgs1 mgt1 strain, at 50.0 µM, stronger effect = higher value
# In short: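 Compounds are added to genetically altered yeast, and growth is compared with cultures given vehicle alone to give percent inhibition.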
# [4] = NCI Yeast Anticancer Drug Screen. Data for the cln2 rad14 strain (AID 165);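 also: 0% = growth equal to vehicle treated cultures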; conditions: S. cerevisiae cln2 rad14 strain, at 50.0 µM, stronger effect = higher value
# In short: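 Yeast strain cln2 rad14, bearing defects in cell cycle control and DNA repair, serves as the test system; values reflect growth inhibition compared with vehicle.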
# [5] = NCI Yeast Anticancer Drug Screen. Data for the bub3 strain (AID 167); conditions: S. cerevisiae bub3 mutant strain, at 50.0 µM, stronger effect = higher value
# In short: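 Growth of a checkpoint-deficient yeast mutant is measured after compound exposure. Values represent inhibition relative to vehicle.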
# [6] = NCI Yeast Anticancer Drug Screen. Data for the mlh1 rad18 strain (AID 175); conditions: S. cerevisiae mlh1 rad18 strain growth inhibition; at 50.0 µM; stronger effect = higher value
# In short: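 Steps: expose repair-defective yeast to compound; measure growth; express inhibition against vehicle-treated controls.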
Compound,growth inhibition [1],growth inhibition [2],growth inhibition [3],growth inhibition [4],growth inhibition [5],growth inhibition [6]
O=c1ncccn1C1OC(CO)C(O)C1F (centres undefined),4.75%,-6.7%,9.5%,-7.15%,3.75%,-1.7%
CN(C)C(=O)CC(O)c1ccccc1 (centres undefined),13.9%,-9.95%,1.6%,-30.2%,-2.55%,4.75%
Cc1cc(=O)[nH]c2nc(N)ccc12,-9.5%,-8.25%,11.7%,-24.9%,7.8%,-18.9%
O=C=Nc1cccc([N+](=O)[O-])c1,-0.65%,-5.7%,-0.75%,-5.05%,-27.9%,-40.5%
O=C(Nc1cccc(O)c1)Nc1ccc(Cl)cc1[N+](=O)[O-],98.2% (active),99.3% (active),99.2% (active),97.5% (active),83% (active),97.8% (active)
O=C(NCCO)Nc1ccc2c(c1)OCCOCCOCCOCCO2,-0.95%,4.8%,-2.65%,14.1%,1.75%,5.9%
C=CCn1c(=S)sc2ccccc21,14.8%,13.3%,12.8%,17.7%,-7.65%,-1.95%
O=C(O)CCC(NC(=O)c1ccc(Nc2nc3ccc(C(F)(F)F)cc3nc2-c2ccccc2)cc1)C(=O)O (centres undefined),-11.5%,11.9%,4.75%,-8.75%,1.25%,-0.05%
CS(=O)(=O)OCCCCCCCCCCCC1C=CCC1 (centres undefined),10.3%,-32.4%,5.15%,11.8%,-8.25%,3.1%
O=C([O-])C[n+]1ccccc1/C=C/c1ccccc1,-19.2%,1.8%,-23.1%,-15.2%,-7.75%,-23.9%
CCCCC(=O)c1cc2ccccc2c2ccccc12,-3.7%,-20.4%,0.2%,-11.1%,10.5%,6.3%
Cc1cccc[n+]1[O-],10.8%,-8%,5.9%,-13.7%,1.65%,7%
CCCCC1(C(=O)NC(=Nc2ccccc2)Nc2ccccc2)CCOC1=O (centres undefined),4.3%,8.15%,-2.55%,-11.9%,-2.95%,4.9%
CCCCCC(Oc1ccc(Cl)cc1Cl)C(=O)O (centres undefined),96.7% (active),85.6% (active),97.5% (active),93% (active),91.2% (active),93.5% (active)
COc1cc(NS(=O)(=O)c2ccc(N)cc2)c2ncccc2c1,1.2%,22.8%,8.8%,-17.1%,4.5%,2.95%
COc1ccc(C2NC(C(=O)O)Cc3c2[nH]c2ccccc32)cc1OC (centres undefined),-12.2%,-5.6%,-14.8%,-12.9%,-4.3%,-22%
O=C(O)c1c(Br)c(Br)c(Br)c(Br)c1C(=O)Nc1ccc([N+](=O)[O-])cc1,-14.6%,2.65%,3.35%,4.75%,3.15%,-1.05%
Cc1nc2c(c(-c3ccccc3)n1)Cc1ccccc1O2,-4.05%,-12.4%,7.55%,-10.5%,25.8%,0%
Cc1[nH]c(=O)[nH]c(=O)c1N,4.8%,-10.4%,-28.9%,-19.4%,-2.9%,2%
Oc1ccc(Cl)cc1-c1cc(-c2ccccc2)nc(=S)[nH]1,-12.7%,-34.8%,-17.6%,-0.2%,-1.3%,-3.6%

Compound,growth inhibition [1],growth inhibition [2],growth inhibition [3],growth inhibition [4],growth inhibition [5],growth inhibition [6]
Cn1c(=O)c2nc3c(=O)n(C)c(=O)n(CC(N)=O)c3nc2n(C)c1=O,28.2%,-5.65%,14.9%,26.2%,12.1%,21.4%
CC(=O)Nc1ccc(/C=N/NC(=S)Nc2cccc3cccnc23)cc1,-1.2%,17.9%,-5%,10.5%,31.4%,-4.45%
O=C(CC1CCCCC1)OCC1CCCO1 (centres undefined),-7.1%,-25.6%,-18.4%,-4.15%,-6.95%,4.55%
N#CC1(Cc2ccccc2)c2ccccc2-c2ccccc21,34.2%,27.8%,28.8%,1.85%,24.9%,45%
CC(=O)O[C@]12CCCC1C1(O)C(O)CCCC12 (some centres undefined),-30.7%,-50.1%,-72.3%,-9.55%,-30.6%,-34.6%
C/C=C/c1ccc2oc(-c3ccc(OC4OC(C)C(O)C(O)C4O)cc3)c(C)c2c1 (centres undefined),98.9% (active),99% (active),99.2% (active),98.7% (active),98.5% (active),51.9%
O=P(O)(O)c1ccccc1Br,-13.1%,-17.2%,4.85%,-15.8%,2.3%,3.2%
NNC(=O)C1CC1,0.5%,-25.9%,-5.65%,2.8%,-14.1%,-4.55%
CCCOC(=O)c1ccc(C(C)C)cc1,1.1%,0.8%,-5.3%,3.7%,2.25%,-1%
CC(C)CN1CC(=O)N2Cc3ccccc3CN2C(=O)C1,-28.6%,-10.2%,-17.4%,-4.95%,-1.3%,-2.5%
O=C(Nc1ccccc1Cl)Oc1ccc(Cl)cc1Cc1ccccc1,99.7% (active),99.7% (active),99.7% (active),99.7% (active),99.7% (active),99.7% (active)
CCCCCCCc1ccccc1,-13.1%,-14.7%,-19.6%,3.95%,20.2%,-6.5%
COc1ccc2c(c1OC)C1(CCN(C)C)CC(O)CCC1C=C2 (centres undefined),20.4%,7.95%,5.75%,-4.6%,13.2%,18.1%
O=C(O)c1ccccc1P(=O)(O)c1ccccc1,-13%,-10.3%,-6.7%,5.35%,-6.85%,-31.2%
COC(=O)c1cccc(Cl)n1,4.7%,-16.8%,-6.95%,1.05%,10.4%,7.85%
CCCCCCCCCCCCCC(=O)OCC(=O)c1ccc(-c2ccccc2)cc1,23.1%,4.2%,32.5%,29.9%,11.4%,27.8%
CCc1ccccc1NC(=O)Nc1cc(C)ccn1,25.6%,12.9%,21.8%,21.3%,32%,27.9%
Cc1ncn(-c2ccccc2)c(=O)c1N=Cc1ccccc1,-13.7%,-17.1%,-32.2%,-8.85%,-19.7%,-10.3%
O=C(Nc1cc(Cl)c(I)c(Cl)c1)C(F)(F)F,96.6% (active),97.4% (active),96.8% (active),97% (active),79.8% (active),97.5% (active)
